25 compounds from PubChem BioAssay (Tox21) can be followed below.

Experiment [1] deals with Thyrotropin receptor (Homo sapiens) (UniProt P16473). Put plainly: qHTS assay to identify small molecule antagonists of the thyroid stimulating hormone receptor (TSHR) signaling pathway (AID 1259385; calls by dose curve; further: nearly all actives have a fitted effect of over 20% in size; further: potency means the concentration at half of the fitted maximal effect). In short, it runs like this: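 TSHR-HEK293 cells (800/well) plated 18 h, then compounds with Ro20-1724 and TSH at 1.5 ng/mL final, 30 min at room temperature. cAMP quantified by HTRF (cAMP-d2/anti-cAMP-cryptate, 1 h); 15 concentrations in triplicate.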
A general note: Quantitative high-throughput screening tests each substance at several concentrations.

The nature of experiment [2]: qHTS assay to identify small molecule agonists of the estrogen receptor alpha (ER-alpha) signaling pathway in the presence of an antagonist - cell viability counter screen (AID 1259386).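 Further: series mostly up to about 92 µM; cells exposed to compounds for 22 h at 37 °C before the viability read; nearly all actives have a fitted effect of over 30% in size.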 The gist of the method:
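Cell viability in VM7Luc4E2 cells (endogenous full-length ER-alpha) measured by CellTiter-Fluor fluorescence in the same wells as the luciferase screen. Cells pre-cultured 5 days in charcoal-stripped serum, then treated 22 h with compounds at 15 concentrations plus 10.0nM ICI-182,780.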

A short description of experiment [3]: qHTS assay to identify small molecule antagonists of the progesterone receptor (PR) signaling pathway - cell viability counter screen (AID 1346798). Further: nearly all actives have a fitted effect of over 50% in size. Further: potency means the concentration at half of the fitted maximal effect. On activity change, negative = cytotoxicity: series mostly up to about 92 µM. The gist of the method:
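In the same plates used for the beta-lactamase readout, cell viability of compound- and R5020-treated PR-UAS-bla HEK293T cells (16 hr, 37C) was assessed by CellTiter-Glo luminescence.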

Experiment [4] in a line: qHTS assay to identify small molecule agonists of the progesterone receptor (PR) signaling pathway - cell viability counter screen (AID 1346799; calls by dose curve; further: nearly all actives have a fitted effect of over 45% in size; further: potency means the concentration at half of the fitted maximal effect). The gist of the method:
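Multiplexed viability read: CellTiter-Glo luminescence, 30 min RT, following LiveBLAzer FRET measurement on PR-UAS-bla HEK293T cells exposed to compounds 16 hr.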

The nature of experiment [5]: qHTS assay to identify small molecule agonists of the TGF-beta/Smad signaling pathway - cell viability counter screen (AID 1346829). Further: top concentration of the series differs between compounds; nearly all actives have a fitted effect of over 45% in size. The gist of the method: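 HEK 293T SBE-bla line, 5 hr compound exposure at 37 C, multiplexed CellTiter-Glo viability read by luminescence.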
Experiment [6] has as its target Thyrotropin-releasing hormone receptor (Homo sapiens) (UniProt P34981). Put plainly: qHTS assay to identify small molecule antagonists of the thyrotropin-releasing hormone receptor (TRHR) signaling pathway (AID 1346877; active means well fitted inhibition curve with a large enough effect in the repeat runs, not every such curve was filed as active; further: series mostly up to about 51 µM). In short, it runs like this: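 TRHR-expressing HEK293 cells loaded with calcium dye for 2 h at 37 C; compounds pre-incubated 5 min at room temperature before TRH challenge at 1 nM final. Intracellular calcium fluorescence read kinetically for 3 min; 15 concentrations in triplicate.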

The nature of experiment [7]: qHTS assay to identify small molecule antagonists of the TGF-beta/Smad signaling pathway - cell viability counter screen (AID 1346824). Further: nearly all actives have a fitted effect of over 50% in size. In short, it runs like this: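 SBE-bla HEK 293T cells, incubated overnight, then compound plus 0.25 ng/mL TGF-beta1 (stock added) for 5 hr at 37 C. Viability was read in the same wells by CellTiter-Glo luminescence after 30 min at room temperature.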

Experiment [8] addresses Progesterone receptor (Homo sapiens) (UniProt P06401). Put plainly: qHTS assay to identify small molecule agonists of the progesterone receptor (PR) signaling pathway (AID 1346784; calls by dose curve; further: nearly all actives have a fitted effect of over 30% in size). The gist of the method:
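Reporter assay, GripTite PR-UAS-bla HEK 293T cells: 16 hr exposure to DMSO-dissolved compounds at 37C, 5% CO2, in steroid-depleted (2% charcoal-stripped FBS) medium; beta-lactamase measured by FRET fluorescence.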

For experiment [9] the target is unchanged. In words: qHTS assay to identify small molecule antagonists of the progesterone receptor (PR) signaling pathway (AID 1346795; active means well fitted inhibition curve with a large enough effect in the signal ratio in the repeat runs, not every such curve was filed as active; the % refers to the signal ratio; further: potency means the concentration at half of the fitted maximal effect). The gist of the method: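 Stimulus R5020 at 1 nM final; cells HEK293T PR-UAS-bla; medium with 2% charcoal-stripped FBS; compound exposure 16 hr at 37C, 5% CO2; detection by FRET beta-lactamase substrate, 2 hr, room temperature.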

A short description of experiment [10]: qHTS assay to identify small molecule agonists of the TGF-beta/Smad signaling pathway (AID 1346859; active means well fitted activation curve with a large enough effect in the signal ratio in the repeat runs, not every such curve was filed as active; the % refers to the signal ratio; further: series mostly up to about 77 µM). In short, it runs like this: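 Screening used HEK 293T SBE-bla cells at 4,000/well. Test agents: 5 hr, 37 C. Detection: FRET substrate, 2 hr RT, then excitation 405 nm with emissions at 460 and 530 nm.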

Structures are written as SMILES. Unmarked numbers belong to inactive results. Results filed as inconclusive are left out. Calls of active or inactive are those of the source. Unless noted, the call rests on the fitted dose curve; in most records, active means well fitted curve in the direction sought with a large enough effect in the repeat runs; inconclusive means weak or mixed curves; inactive means no such curve, though single readings can be large; an effect the other way counts as inactive or inconclusive.
On the % scale 0 is the no-effect control and ±100 the full control effect.

Chain of Progesterone receptor (Homo sapiens) (P06401 whole entry, looked up): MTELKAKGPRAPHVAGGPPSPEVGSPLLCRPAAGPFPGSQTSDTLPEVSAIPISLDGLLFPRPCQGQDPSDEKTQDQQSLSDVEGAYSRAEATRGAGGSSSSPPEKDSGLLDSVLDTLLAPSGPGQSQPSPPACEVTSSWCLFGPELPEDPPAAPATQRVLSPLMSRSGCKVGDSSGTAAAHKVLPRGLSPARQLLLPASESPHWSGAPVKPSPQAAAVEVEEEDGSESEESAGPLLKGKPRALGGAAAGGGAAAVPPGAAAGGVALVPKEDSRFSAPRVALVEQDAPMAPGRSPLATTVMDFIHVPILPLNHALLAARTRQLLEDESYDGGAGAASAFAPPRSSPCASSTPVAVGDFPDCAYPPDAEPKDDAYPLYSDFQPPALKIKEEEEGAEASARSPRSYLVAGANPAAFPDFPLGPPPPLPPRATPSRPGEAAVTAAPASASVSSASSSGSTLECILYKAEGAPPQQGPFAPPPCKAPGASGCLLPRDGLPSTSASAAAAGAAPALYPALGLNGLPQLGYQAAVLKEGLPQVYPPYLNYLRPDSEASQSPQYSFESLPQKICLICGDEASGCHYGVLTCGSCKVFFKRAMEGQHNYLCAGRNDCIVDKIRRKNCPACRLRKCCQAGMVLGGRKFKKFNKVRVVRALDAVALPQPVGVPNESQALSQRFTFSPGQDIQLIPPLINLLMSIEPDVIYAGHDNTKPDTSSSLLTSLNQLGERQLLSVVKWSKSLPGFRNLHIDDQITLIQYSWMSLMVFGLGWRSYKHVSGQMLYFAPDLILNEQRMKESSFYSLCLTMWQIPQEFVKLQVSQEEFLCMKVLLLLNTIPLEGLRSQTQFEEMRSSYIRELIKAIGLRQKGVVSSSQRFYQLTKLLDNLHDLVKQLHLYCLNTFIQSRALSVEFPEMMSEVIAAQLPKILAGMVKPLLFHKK
Chain of Thyrotropin-releasing hormone receptor (Homo sapiens) (P34981 whole entry, looked up): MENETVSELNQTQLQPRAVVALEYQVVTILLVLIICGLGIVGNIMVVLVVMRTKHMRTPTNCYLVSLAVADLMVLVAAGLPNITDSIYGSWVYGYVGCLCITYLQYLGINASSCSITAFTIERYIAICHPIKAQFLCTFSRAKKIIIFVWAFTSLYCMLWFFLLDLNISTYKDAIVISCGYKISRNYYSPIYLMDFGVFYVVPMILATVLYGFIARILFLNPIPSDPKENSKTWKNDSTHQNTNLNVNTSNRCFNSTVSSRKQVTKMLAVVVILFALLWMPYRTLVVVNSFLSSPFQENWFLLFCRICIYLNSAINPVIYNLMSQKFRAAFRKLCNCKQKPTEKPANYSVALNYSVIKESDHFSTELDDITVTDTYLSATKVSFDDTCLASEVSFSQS
Chain of Thyrotropin receptor (Homo sapiens) (P16473 whole entry, looked up): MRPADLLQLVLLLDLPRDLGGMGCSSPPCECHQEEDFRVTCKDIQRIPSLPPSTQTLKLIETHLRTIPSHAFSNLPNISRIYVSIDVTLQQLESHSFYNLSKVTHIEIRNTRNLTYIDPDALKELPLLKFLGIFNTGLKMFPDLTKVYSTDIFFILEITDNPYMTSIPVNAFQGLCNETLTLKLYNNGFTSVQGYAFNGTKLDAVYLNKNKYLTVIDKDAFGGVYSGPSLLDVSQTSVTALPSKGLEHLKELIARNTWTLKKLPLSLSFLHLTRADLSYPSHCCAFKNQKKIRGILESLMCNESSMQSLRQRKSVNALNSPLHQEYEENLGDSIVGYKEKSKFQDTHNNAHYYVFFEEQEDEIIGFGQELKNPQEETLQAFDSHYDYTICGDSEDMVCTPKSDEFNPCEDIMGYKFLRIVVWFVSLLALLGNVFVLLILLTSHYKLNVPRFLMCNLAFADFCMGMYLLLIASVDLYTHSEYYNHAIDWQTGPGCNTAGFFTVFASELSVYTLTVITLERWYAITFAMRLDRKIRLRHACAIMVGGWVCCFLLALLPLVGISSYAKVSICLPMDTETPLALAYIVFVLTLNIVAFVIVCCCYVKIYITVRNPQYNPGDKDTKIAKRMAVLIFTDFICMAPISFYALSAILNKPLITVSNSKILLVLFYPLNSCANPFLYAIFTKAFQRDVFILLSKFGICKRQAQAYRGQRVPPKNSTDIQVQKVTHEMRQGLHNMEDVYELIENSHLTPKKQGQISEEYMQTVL

With `CCOC(=O)c1ccccc1O`, the Potency result in experiment [1], in experiment [2], in experiment [3] and in experiment [4] was “inactive” throughout. The call in experiment [5] and in [6] was inactive.
In the case of `C[C@]12CCC(=O)C=C1CC[C@@H]1[C@@H]2CC[C@@]2(C)[C@H]1CC[C@]2(O)C(=O)CO`, the Potency entry in experiment [1], in experiment [2] and in experiment [3] was “inactive” throughout. The call in [7], in [5] and in experiment [6] was inactive.
With `Cc1c[nH]c(=S)[nH]c1=O`, the Potency result in [2], in experiment [8], in experiment [9], in experiment [3] and in [4] was “inactive” throughout. Besides, the result in [7] and in experiment [5] was inactive.
Take `CCN1CC(CCN2CCOCC2)C(c2ccccc2)(c2ccccc2)C1=O` (stereo unspecified): the Potency result in experiment [1], in experiment [8], in [9], in experiment [3] and in experiment [4] was “inactive” in each case. In addition, the call in [7], in experiment [5] and in experiment [6] was inactive.
As for `CN1[C@@H]2CC[C@H]1CC(OC(=O)c1c[nH]c3ccccc13)C2` (stereo partly specified), the Potency result in [1], in experiment [2] and in [3] was “inactive” each time. The compound was classed as inactive in experiment [7], in [5], in experiment [10] and in experiment [6].
For the compound `NC1=NCC2c3ccccc3Cc3ccccc3N12` (stereo unspecified), the Potency entry in experiment [2], in experiment [8], in experiment [9], in experiment [3] and in experiment [4] was “inactive” each time. The compound was classed as inactive in experiment [7], in experiment [5], in [10] and in experiment [6].
On to `O=c1oc2c(O)c(O)cc3c(=O)oc4c(O)c(O)cc1c4c23`, for which the results for the activity change, negative = cytotoxicity in experiment [2], in experiment [4] and in [5] were -2.74% [at 19 µM], -1.25% [at 19 µM] and 10.9% [at 15.8 µM], respectively. Besides, the figures for the activation in experiment [8] and in experiment [10] were -0.0631% [at 19 µM] and 5.13% [at 15.8 µM], respectively. Further, the activity change, negative = inhibition in experiment [9] was 7.58% [at 18.9 µM]. Further, in experiment [3], the Potency entry was “inactive”. The viability change, negative = cytotoxic in experiment [7] was -7.88% [at 15.8 µM]. Moreover, the activity, negative = inhibition in experiment [6] is 1.88% [at 10.5 µM].
Regarding `CC[C@H]1CC[C@H](NCc2cc3c(cc2OC)[C@H]2C[C@H]2C(=O)N3C)[C@H](c2ccccc2)N1`, the Potency result in experiment [1] and in [8] was “inactive” each time. For the same compound, the call in experiment [7], in experiment [5], in experiment [10] and in experiment [6] was inactive.
With `CN(C)C(=O)NC1(c2ccccc2)CCN(CCC[C@]2(c3ccc(Cl)c(Cl)c3)CCCN(C(=O)c3ccccc3)C2)CC1`, the values for the activity change, negative = inhibition in experiment [1] and in experiment [9] were -0.429% [at 19 µM] and -8.48% [at 18.9 µM], respectively. The activation in experiment [8] was -5.56% [at 19 µM]. In addition, the activity change, negative = cytotoxicity in experiment [4] was 3.74% [at 19 µM]; in experiment [5], 2.25% [at 15.8 µM]. Also, in experiment [7], the viability change, negative = cytotoxic is 0% [at 15.8 µM].
For `O=Cc1ccc(O)c(O)c1O`, the Potency entry in [1], in experiment [8], in experiment [3] and in experiment [4] was “inactive” throughout. Moreover, the call in experiment [7], in experiment [5], in [10] and in experiment [6] was inactive.
Regarding `O=c1[nH]cnc2c1ncn2[C@@H]1O[C@H](CO)[C@@H](O)[C@H]1O`, the Potency result in experiment [1], in experiment [2], in experiment [3] and in experiment [4] was “inactive” each time. For the same compound, the outcome in experiment [5], in [10] and in experiment [6] was inactive.
Take `Oc1ccccc1C=NCc1ccccc1`: the Potency entry in experiment [1], in [8], in experiment [9], in experiment [3] and in experiment [4] was “inactive” each time. The compound was called inactive in [7], in [5] and in [10].
Consider `OCCN(CCO)CCN(CCO)CCO`, for which the Potency entry in [1], in experiment [2] and in [4] was “inactive” in each case. For the same compound, the compound was classed as inactive in experiment [5], in experiment [10] and in [6].
For the compound `OCc1c2ccccc2cc2ccccc12`, the Potency entry in experiment [2], in experiment [8], in [3] and in experiment [4] was “inactive” each time. For the same compound, in experiment [9], the Potency is 54.6 µM (active). In addition, the compound was called inactive in experiment [7], in experiment [5], in experiment [10] and in experiment [6].
`CC(Oc1c(Cl)cccc1Cl)C1=NCCN1` (stereo unspecified): the Potency entry in experiment [1] and in [2] was “inactive” in each case. Also, the Potency in experiment [3] was 29.8 µM (active). Also, the call in [5], in experiment [10] and in experiment [6] was inactive.
`CO[Si](C)(C)OC`: the Potency entry in experiment [1], in experiment [2] and in experiment [4] was “inactive” throughout. For the same compound, the call in experiment [5] and in experiment [10] was inactive.
Regarding `CN(C)CCOc1ccccc1Cc1ccccc1`, the Potency in experiment [1] is 29.8 µM (active). Also, the Potency result in [2] was “inactive”. Besides, the result in experiment [5], in experiment [10] and in experiment [6] was inactive.
For the compound `C=CC(C)(O)CC/C=C(\C)CCC=C(C)C` (stereo unspecified), the Potency result in [2], in [8], in [9], in experiment [3] and in [4] was “inactive” throughout. In addition, the compound was classed as inactive in [7], in [5], in experiment [10] and in [6].
For `O=C(O)c1cccc(Cl)c1Cl`, the Potency result in experiment [1], in experiment [2], in experiment [3] and in [4] was “inactive” in each case. Moreover, the result in experiment [7], in experiment [5] and in experiment [10] was inactive.
For the compound `OCCN(CCO)c1ccccc1`, the Potency entry in experiment [2], in [8], in experiment [9], in experiment [3] and in experiment [4] was “inactive” throughout. The result in [7], in experiment [5] and in experiment [10] was inactive.
In the case of `C[C@]12C(=O)OC(=O)[C@H]1[C@H]1C=C[C@@H]2C1`, the Potency result in experiment [2], in experiment [8], in experiment [9], in [3] and in experiment [4] was “inactive” each time. Moreover, the result in [5] and in experiment [6] was inactive.
Consider `O=C(O[C@@H](C(=O)O)[C@@H](OC(=O)c1ccccc1)C(=O)O)c1ccccc1`, for which the Potency entry in experiment [2], in [8], in experiment [9] and in [4] was “inactive” each time. The call in experiment [7], in experiment [5] and in experiment [10] was inactive.
Regarding `Cn1cnc2c(F)c(Nc3ccc(Br)cc3Cl)c(C(=O)NOCCO)cc21`, the Potency entry in experiment [2], in [8], in experiment [9] and in [3] was “inactive” in each case. The result in experiment [7], in experiment [5] and in experiment [10] was inactive.
For the compound `C=Cc1ccccc1`, the Potency result in experiment [2], in experiment [8], in experiment [9], in [3] and in experiment [4] was “inactive” in each case. In addition, the outcome in experiment [5] and in experiment [10] was inactive.
Consider `CCCCCCCCCCCCOCCOS(=O)(=O)O`, for which the Potency entry in [2], in [8] and in experiment [3] was “inactive” throughout. In addition, the Potency in experiment [4] was 27.3 µM (active). For the same compound, the compound was called inactive in [7] and in [5].
